GPT2 inhibitor: inhibitors of human GPT2 alanine aminotransferase; Potency, µM (titrated, usually from 57.7 µM), hits mostly inhibitors; Recombinant GPT2, coupled pyruvate oxidase/HRP Amplex Red fluorescence; Q8TD30; 100,000 tested, 0.25% active; note: nearly all actives have a fitted effect of over 60% in size
Target sequence (Q8TD30 whole entry, looked up): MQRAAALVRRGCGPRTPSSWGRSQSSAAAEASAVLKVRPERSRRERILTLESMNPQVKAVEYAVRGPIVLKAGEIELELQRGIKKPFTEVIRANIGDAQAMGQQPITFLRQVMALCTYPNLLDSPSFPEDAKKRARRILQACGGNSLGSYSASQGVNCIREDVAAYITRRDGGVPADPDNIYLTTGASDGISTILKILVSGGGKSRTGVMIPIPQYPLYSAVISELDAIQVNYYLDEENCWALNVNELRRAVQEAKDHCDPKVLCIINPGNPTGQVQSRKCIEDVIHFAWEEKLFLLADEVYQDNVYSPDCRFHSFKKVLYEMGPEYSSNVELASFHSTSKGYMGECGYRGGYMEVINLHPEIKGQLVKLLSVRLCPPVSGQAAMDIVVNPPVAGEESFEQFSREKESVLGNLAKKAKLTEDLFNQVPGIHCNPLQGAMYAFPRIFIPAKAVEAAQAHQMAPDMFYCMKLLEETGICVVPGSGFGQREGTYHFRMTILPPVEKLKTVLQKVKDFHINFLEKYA
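Recombinant GPT2 (10ng/uL) with 250uM a-KG and 2mM L-alanine, 30 min at room temperature, in HEPES pH 7.5 buffer. Pyruvate detected by pyruvate oxidase/HRP/Amplex Red fluorescence after 30 min in the dark; AOA (50uM) as positive control.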
FLuc inh: inhibitors of firefly (Photinus pyralis) luciferase; P08659; purified P. pyralis luciferase, luminescence, biochemical; Potency, µM (titrated, usually from 115 µM), usual class: inhibitors; 76,000 tested, 2.5% active; AID 1347043; note: nearly all actives have a fitted effect of over 65% in size
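FLuc 10nM, D-luciferin 10uM, ATP 10uM, Mg acetate 10mM, Tris acetate pH 7.5, Tween/BSA; cpd qHTS; enzyme added last; CCD luminescence.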
NIH3T3 tox: cytotoxic compounds in NIH 3T3 cells; NIH 3T3 viability, CellTiter-Glo ATP luminescence, 48-72 h; Potency, µM (series often up to 96.7 µM), hits mostly inhibitors; 94,000 tested, 4.3% active; note: nearly all actives have a fitted effect of over 55% in size
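Cytotoxicity is measured as loss of cellular ATP: NIH 3T3 cells (400/well) are exposed to compound for 48 or 72 hr at 37 °C, then CellTiter-Glo luminescence is imaged after 10 min at room temperature.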
HEK293 tox: kills HEK 293 cells; HEK 293 viability, ATP luminescence (CellTiter-Glo), 48-72 h; Potency, µM (top dose mostly 115 µM), actives largely listed as inhibitors; 94,000 tested, 6.6% active; note: nearly all actives have a fitted effect of over 60% in size
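qHTS cytotoxicity; HEK 293, 250 cells/well; compound pinned; 48 or 72 hr, 37 degree Celsius, 5% CO2, 95% humidity; CellTiter-Glo, 10 min RT; luminescence (ATP).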
NPR1 antag: blocks ANP-stimulated signaling of human Npr1 receptor; P16066; HEK293 hNpr1 GloSensor cGMP, ANP-stimulated luminescence; Potency, µM (titrated, usually from 46.3 µM), most hits filed as inhibitors; 76,000 tested, 1.6% active; AID 1347048; calls by dose curve; note: nearly all actives have a fitted effect of over 60% in size
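HEK293 cells stably expressing human Npr1 and cGMP GloSensor pGS-40F, loaded 2 h with 2% GloSensor reagent, given compound 30 min at room temperature. Luminescence read before and 20 min after 0.1 nM hNppA.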
Hits are given with their value; i = inactive; ? = inconclusive; nt = no result shown; ! = not confirmed by another sample. An excerpt weighted towards active compounds, which were near 10% of everything screened. Unless noted, calls come from the whole dose curve; as a rule, active = well fitted curve in the direction sought with a large enough effect; inconclusive = small, poorly fitted or top-dose-only effect, or another doubt; inactive = no such curve, though single readings can be large; an effect the other way counts as inactive or inconclusive.

SMILES	GPT2 inhibitor	FLuc inh	NIH3T3 tox	HEK293 tox	NPR1 antag
Cc1cc(Cl)ccc1OCC(=O)N1CCC(c2n[nH]c(=O)n2-c2ccccc2)CC1	i	i	40µM	?	i
O=C(Nc1ncc(SCCN2CCCC2)s1)C1(c2ccc(S(=O)(=O)C3CC3)cc2)CC1C1CCCCC1 (centres undefined)	i	nt	nt	nt	nt
COc1ccc(NC(=O)Cn2c(-c3ccc(F)cc3)nc(C)c(CCO)c2=O)cc1Cl	i	i	?	35µM	i
CC(=O)c1ccc(NC(=O)NC[C@@H]2C=C(C)[C@H](CC(=O)N(C)Cc3cccnc3)C[C@H]2C(C)C)cc1	i	i	?	?	i
CC1CCN(C(=O)c2ccccc2OCC2CCCN(C3CCCC3)C2)CC1 (centres undefined)	i	i	?	?	i
O=C(c1ccc(Cl)nc1)N1CCC2(CC1)CCN(Cc1cccs1)c1ccccc1O2	i	i	?	25µM	?
CCn1nccc1C(=O)NCCn1ccn2nc(-c3ccc(C)c(C)c3)cc2c1=O	i	4µM	i	25µM	i
COc1ccccc1N1CCN(C(=O)C[C@@H]2C[C@@H](C(C)C)[C@H](CC#N)C=C2C)CC1	i	i	?	35µM	i
Cc1ccc(CC(=O)N2CCCC(c3noc(COc4ccccc4)n3)C2)cc1 (centres undefined)	i	i	?	?	?
CN1CC(=O)N(c2ccc(Cl)cc2)Cc2c(NCCCc3ccccc3)ncnc21	i	40µM	32µM	?	i
COCC1CN(C(C)=O)CC12CCN(Cc1cc(Cl)ccc1F)CC2 (centres undefined)	i	i	i	?	i
O=C1N(CCc2ccccc2)c2ccccc2C12CCN(CC1CC1)C2 (centres undefined)	i	i	?	40µM!	i
CC(C)CCN1CCC(O)(c2csc(CN3CCN(C)CC3)n2)CC1	i	i	?	?	i
CC1(C)[C@H](Cc2cc(COc3ccccc3)on2)C[C@@H]1NC(=O)NCc1ccccc1	i	i	?	63.1µM	?
O=C(Cn1nc2c(cc1=O)CCCC2)NCCn1ccc2c(Cl)cccc21	i	i	?	?	i
O=C(C1CCCN1C(=O)c1ccc(C(F)(F)F)cc1)N1CCC(c2nc3ccncc3[nH]2)C1 (centres undefined)	i	nt	i	i	nt
COc1ccccc1Nc1ccnc(N2CCN(C(=O)c3ccccc3)CC2)n1	i	nt	35.5µM	?	nt
COc1ccc(N2CC(c3noc(-c4ccc(Cl)cc4)n3)CC2=O)cc1 (centres undefined)	i	i	?	?	i
CN(C)c1ncc2c(n1)C(C)(C(=O)Nc1ccc(Cl)cc1)CCC2 (centres undefined)	i	i	?	?	i
CC(c1ccc(-c2ccc(N(C)C)nn2)cc1)N(C)C (centres undefined)	i	15.8µM	i	i	?
COc1ccccc1Nc1ccnc(N2CCC[C@H]2C(=O)N2CCC(Cc3ccccc3)CC2)n1	i	nt	?	40µM	nt
O=C1c2ccccc2-[n+]2ccc3c([nH]c4ccccc43)c21	0.27µM	nt	nt	nt	nt
Cc1ccccc1-c1cnc2n[nH]c(-c3ccc4c(c3)OCO4)c2n1	?	i	25.1µM	44.7µM	i
CN(C)CCN(C)C(=O)c1ccc2c(c1)NC(C)(COc1ccccc1)CO2 (centres undefined)	i	i	89.1µM	?	i
O=C1COc2ccc(-c3cc4ccccc4o3)nc2CN1CCOc1ccccc1	i	i	?	?	?
SMILES	GPT2 inhibitor	FLuc inh	NIH3T3 tox	HEK293 tox	NPR1 antag
CC(C)C(=O)NC1CCCN(c2ccnc3ccnn23)C1 (centres undefined)	i	nt	i	i	nt
Cc1ccc(-c2nnc([C@H]3CCN(C(=O)C4CC4)C3)o2)cc1	i	i	i	i	i
COCC(=O)N1CCC(C(=O)N2CCC(N3Cc4ccccc4C3=O)CC2)CC1	i	nt	i	i	nt
O=C(c1ccc(-n2cnnn2)cc1O)N1CCCC(CCc2ccc(F)cc2)C1 (centres undefined)	i	i	?	35µM	?
Cc1ccc(-c2cc3c(=O)n(CCNC(=O)C4CCCCC4)ccn3n2)cc1C	i	0.63µM	i	i	i
CN1CCCCCC(O)c2cc(C(=O)N3CCN(c4ccc(F)cc4)CC3)ccc21 (centres undefined)	i	i	?	44.7µM	i
Cc1ccc(NC(=O)Nc2cccc(-c3ccc(N4CCOCC4)nn3)c2)cc1	i	0.63µM	i	?	?
COc1ccc(OCC2(C)COc3ccc(C(=O)N(C)CCN(C)C)cc3N2)cc1 (centres undefined)	i	i	?	i	i
CCc1ccc(NC(=O)c2ccc(Cn3ccn4nc5c(c4c3=O)CCCC5)cc2)cc1	i	?	?	20µM	i
COc1ccccc1-c1ccc(CN2CCCCC2C(=O)NC(C)C)cc1 (centres undefined)	nt	nt	?	79µM	nt
COc1ccccc1CN1CCc2nc(C(=O)Nc3nc(C)cs3)oc2CC1	i	25µM	?	?	i
O=C(NCC1CCCCC1)c1ccc2nc(-c3ccccn3)oc2c1	i	nt	?	?	nt
O=C(NCCN1CCOCC1)c1ccc(-c2ccc(N3CCCCCC3)nc2)cc1	i	?	35.5µM	35.5µM	i
CC1=C[C@@H](CNC(=O)CCC(=O)O)[C@H](C(C)C)C[C@H]1Cc1nc2ccc(F)cc2[nH]1	i	i	i	i	i
CN(C)C(=O)c1ccnc(-c2nnc3ccc(N4CCCCC4)nn23)c1	i	i	31.6µM	i	i
Cc1ccc(Nc2ccnc(N3CCC(C(=O)N4CCCC4)CC3)n2)cc1	i	nt	?	?	nt
COc1ccc(-c2nc(C(C)C)nc3c2CCN(C(=O)c2ccc(Cl)nc2)CC3)cc1	i	i	?	?	i
c1cnc2nc([C@H]3CCN(C4CCCCC4)C3)[nH]c2c1	i	28µM	i	i	i
Cc1ccc(-c2cc3c(=O)n(CCNC(=O)c4cc(Cl)ccc4F)ccn3n2)c(C)c1	i	?	i	?	i
COc1cc(C)c(CN2CCCn3nc(C(=O)N4CCCC4)cc3C2)cc1C	i	i	45µM	45µM	i
O=C1CN(C(=O)C2CCCC2)CC(O)CN1CCCc1ccccc1 (centres undefined)	nt	nt	i	?	nt
O=C(C1CCCN1c1nccc(Nc2ccccc2F)n1)N1CCN(Cc2ccccc2)CC1 (centres undefined)	i	nt	?	31.6µM	nt
COc1ccc(NC(=O)NCC2CCCN(C(C)C)C2)cc1OC (centres undefined)	i	i	i	i	i
O=C(Nc1cc(F)c(F)c(F)c1)N1CCC(OC2CCN(Cc3ccccc3)CC2)CC1	i	i	35.5µM	?	i
Cn1nccc1CN1CCC2(C1)C(=O)N(CCc1ccccc1)c1ccccc12 (centres undefined)	i	i	?	35µM!	i
CCn1cc(S(=O)(=O)N2CC(c3nc(CCN(C)C(=O)C4CC4)no3)C2)cn1	i	nt	i	i	nt
CCCCN1C(=O)[C@@H]2C[C@@H](O)CN2C2(CN(Cc3ccc(F)cc3)C2)C1=O	i	i	i	i	i
